Test results: PubChem BioAssay AID588856 (National Center for Advancing Translational Sciences (NCATS), 2011)
Where “and” joins values, the source holds several entries; their conditions need not be identical. Identical values can stand only once. In all, about 410,000 compounds went through this assay and about 3,100 (0.76%) were called active. Where a call stands in place of a potency, no number is given. Calls follow the shape of the dose curve; as a rule, active = well fitted cell-killing curve with a large enough effect; inactive = no such curve, though single readings can be large or run the other way. The sample as a whole holds a higher share of actives than the screen did. Where a structure was tested more than once in an assay, its records may differ in their call.

Assay: qHTS for Inhibitors of TGF-b: Cytotox Counterscreen
Details: HepG2 CAGA-GFP viability, ATP luminescence, 18 h; series mostly up to 46.1 µM
Source text: TGF-b is a main component in the TGF-b signaling pathway which plays diverse roles in cellular and development pathways. TGF-b is mediated by transcription factors called "Smads". Although the Smad-dependent pathway is the primary canonical TGF-b signaling mode, TGF-b1 can also activate alternative signaling pathways, including those involving MAPK (ERK, JNK and p38). This interaction may mediate or enhance Smad-dependent responses, or can exert Smad-independent effects. The complexity of this signaling cascade allows the TGF-b superfamily to perform unique, overlapping or redundant functions. We believe that targeting the TGF-beta pathway at the Smad-transcription factor level may eliminate the consequences of disrupting the entire pathway and offer specificity without affecting other signaling pathways. Smad3 is the primary transducer of TGF-b's signals and Smad3 regulates many functions attributed to TGF-b signaling. We hypothesize that Smad3 inhibitors will selectively eliminate Smad3-specific TGF-beta signals without undesired off-target effects. We aim to identify Smad3-small molecule antagonists using a quantitative high throughput screening (qHTS) approach.
A high-throughput assay was developed to screen the NIH Molecular Libraries Small Molecule Repository (MLSMR). This is a cell based assay, where TGF-b is tagged with GFP. This is a counterscreen that evaluates the cytotoxicity of the compounds that were screened in the primary cell-based screen (AID 588855).
MH087449NIH Chemical Genomics Center [NCGC]
NIH Molecular Libraries Probe Centers Network [MLPCN]
Assay Submitter (PI): Sushil Rane, National Institute of […]
Suspensions of trypsinized HEPG2 CAGA-GFP cells were dispensed into white, tissue culture-treated, solid 1536-well plates at 5uL/well (1000 cells/well final concentration) in DMEM medium supplemented with 1% FBS. Plates were incubated at 37 degrees C for 2 hours, after which 23 nL of compounds or DMSO were delivered to each well using a pin tool. One uL of recombinant TGF-beta in DMEM (1% FBS) was then dispensed (500 pg/mL final concentration), and plates were incubated at 37 degrees C for 18 hours. Two uL of CellTiter Glo (Promega), a luminescence-based viability reagent, was dispensed, followed by a 10 minute room temperature incubation. The plates were then measured on a PerkinElmer ViewLux plate reader for luminescence (clear filter) using a 5 second exposure. The %Activity was determined from the corrected luminescence values. Wells containing media only (no cells) were used to normalize %Activity of identified toxic compounds; media-only wells corresponded to 100%Activity (complete cell-killing), while DMSO-dosed cell controls were used to normalize 0%Activity (no toxicity).
Concentration-response curves were fitted to the signals arising from the resulting luminescence. The concentration-effect curves were then classified based on curve quality (r2), response magnitude and degree of measured activity, and compounds were subsequently categorized based on their curve class.
Potency is read from the fitted curve at half-maximal effect.

SMILES	Potency
CCOc1ccc(N(Cc2ccccc2)C(=O)c2nc(SCC)ncc2Cl)cc1	inactive
O=C(c1ccc2ccccc2n1)N1CCN(c2ccccc2Cl)CC1	inactive
CCCCC(=O)OC1=CN(Cc2ccccc2)S(=O)(=O)c2ccccc21	inactive
Cc1ccc(C)c(Cn2c(CCCNC(=O)C3CCCCC3)nc3ccccc32)c1	inactive
O=C(Nc1ccccc1Cl)/C(Cl)=C(\Cl)S(=O)c1ccccc1 (centres undefined)	3.55 µM (active)
COc1ccc(-c2onc(C)c2C)cc1S(=O)(=O)NCCc1ccccc1	inactive
CCC(C)Cn1c(O)cc2nn(-c3nc4ccccc4s3)c(=O)c-2c1C (centres undefined)	inactive
COc1cccc(CNc2nccn(-c3ccc(OC)c(OC)c3)c2=O)c1	inactive
CCOC(=O)c1c(NC(=O)c2ccc(S(=O)(=O)N3CCCC(C)C3)cc2)sc2c1CCN(C(C)C)C2 (centres undefined)	10 µM (active)
Oc1ccc(Cl)cc1C1C=C(c2ccc3c(c2)OCO3)NC(c2ccc(F)c(Br)c2)N1 (centres undefined)	inactive
CCN1CCN(c2ccc(/C=C/c3ccnc4ccccc34)cc2)CC1	inactive
CCOc1n[nH]c(-c2ccccc2)n1	inactive
O=C(/C(=C/c1cccc(Cl)c1)c1nc2ccccc2[nH]1)c1ccccc1	2.82 µM (active)
CC1=C(C(=O)Nc2ccccc2)C(c2ccc(C)cc2)n2nc(SCc3ccccc3C)nc2N1 (centres undefined)	inactive
CCOc1ccc(C(O)Cn2c(=N)n(CCN3CCCCC3)c3ccccc32)cc1 (centres undefined)	inactive
Cc1cccc2sc(N(CCCN(C)C)C(=O)CCS(=O)(=O)c3ccccc3)nc12	7.08 µM (active)
O=C(Nc1ccccc1Cl)N1CCC(CN2CCCCC2)CC1	inactive
OCC(O)C(O)C(O)C(O)C=Nc1ccc(/C=C/c2ccnc3ccccc23)cc1 (centres undefined)	inactive
Cc1ccc(S(=O)(=O)CCC(=O)OCc2ccccc2)cc1	inactive
CC(=O)OCC(NC(=O)C(Cc1ccccc1)NC(=O)OC(C)(C)C)C1OC(n2ccc(=O)[nH]c2=O)C(OC(C)=O)C1OC(C)=O (centres undefined)	inactive
O=C(Nc1ccc2oc(-c3ccc(O)c(Br)c3)nc2c1)c1cc2ccccc2o1	inactive
COc1ccccc1C(=O)N/C(=C/c1ccco1)C(=O)Nc1ccc(C(=O)O)cc1	inactive
Cc1ccc(S(=O)(=O)N(CCCN(C)C)Cc2ccc3c(c2)OCO3)cc1	inactive
Cc1cccc(N2CCN(C(=O)c3ccc4c(c3)CCN4S(=O)(=O)c3ccccc3)CC2)c1C	inactive

SMILES	Potency
CCOc1ccc2nc(N3CCC(C(=O)Nc4cc(C)ccc4C)CC3)sc2c1	inactive
Cc1cccc(-c2nc3ccc(C(=O)NCCN4CCN(C)CC4)cc3nc2-c2cccc(C)c2)c1	12.6 µM (active)
COc1ccccc1CNS(=O)(=O)c1cc(Br)cc2c1N(C(C)=O)C(C)C2 (centres undefined)	inactive
CCCS(=O)(=O)c1ncc(Cl)c(C(=O)Nc2scc(-c3ccccc3)c2C(=O)OCC)n1	11.2 µM (active)
COc1ccc(Cl)cc1NC(=O)CN(C)Cc1ccc(OC)c(OC)c1	inactive
Cc1ccc(C(=O)CC2(O)C(=O)N(CCc3ccccc3)c3ccc(Br)cc32)cc1 (centres undefined)	inactive
O=C(CC1NCCc2ccccc21)Nc1cccc(Cl)c1 (centres undefined)	inactive
CC1=C(C(=O)N2CCN(c3cccc(C(F)(F)F)c3)CC2)C2(CCCCC2)OC1=O	inactive
Cc1cccc(NC(=O)CCn2c(=O)oc3ccccc32)c1	inactive
COc1ccc(NC(=O)CSc2nccn2C2CCCC2)cc1OC	inactive
O=C(Nc1ccc(F)cc1F)c1ccc2c(=O)n3c(nc2c1)CCCCC3	inactive
Cc1cccc(CCNC(=O)c2ccc3c(c2)nc2n3CCC(C)C2)c1 (centres undefined)	inactive
COc1ccc(-c2cc(C(=O)NCc3cc(OC)c(OC)c(OC)c3)[nH]n2)cc1	inactive
COc1ccc(Cl)cc1NC(=O)C(C)Sc1nc2c(c(=O)[nH]1)CCCC2 (centres undefined)	inactive
Cc1ccc(C(NC(=O)C2CCN(CCOc3ccc(Cl)cc3Cl)CC2)c2ccccn2)cc1 (centres undefined)	20 µM (active)
Cc1cc(C)cc(NS(=O)(=O)c2ccc(Oc3ncc(C(F)(F)F)cc3Cl)cc2)c1	12.6 µM (active)
CC(C)c1ccc(S(=O)(=O)Nc2ccc(O)c(Sc3nc4ccccc4s3)c2)cc1	inactive
CC(=O)OC1=C(C(C)=O)N(Cc2ccccc2)S(=O)(=O)c2ccccc21	inactive
Oc1c(Cl)cc(Cl)c(Cl)c1Cc1c(O)c(Cl)cc(Cl)c1Cl	10 µM (active)
c1ccc(C[C@H]2CNCCN2CCC23CC4CC(CC(C4)C2)C3)cc1	inactive
OCCNc1nc(Nc2ccc(Cl)c(Cl)c2)nc2ccccc12	12.6 µM (active)
O=C1CCC[C@@H]2C[C@@]3(C[C@@H]4CCN1[C@H]24)Nc1ccccc1NC3=NCc1ccccc1	inactive
Cc1cccc(Nc2nc(C)nc(N)c2S(=O)(=O)c2ccccc2)c1	inactive
Cc1oc2ncn(CC(C)C)c(=O)c2c1C(=O)N1CCN(c2ccccc2F)CC1	inactive

SMILES	Potency
CN(C)C1=C2C=CC=CC2/C(=C2/C=Cc3ccccc32)C=C1 (centres undefined)	inactive
COc1cc(CN(C(=O)c2ccccc2Br)c2ccccn2)cc(OC)c1OC	inactive
CCCN1C(=O)C(O)(CC(=O)c2ccc(CC)cc2)c2cc(Br)ccc21 (centres undefined)	inactive
Cc1ccccc1NCC(=O)N/N=C\c1ccc([N+](=O)[O-])s1	11.2 µM (active)
O=C(CN(Cc1ccccc1)C(=O)c1ccc2c(c1)OCCO2)NCc1ccc2c(c1)OCO2	inactive
COc1ccc(C)cc1NC(=O)CCS(=O)(=O)c1cccc2nonc12	inactive
CCCCNC(=O)C1CCCN(c2nnc(C)c3c(C)n(-c4ccc(Cl)cc4)nc23)C1 (centres undefined)	inactive
O=C(/C=C/c1cn(CC(O)CN2CCc3ccccc32)c2ccccc12)c1ccc(Br)cc1 (centres undefined)	inactive
Oc1c(C(c2ccc(F)cc2)N2CCN(Cc3ccccc3)CC2)sc2nc(-c3ccco3)nn12 (centres undefined)	inactive
CC1CCCN(Cc2c(O)ccc3c(=O)c(Oc4ccc(C(C)(C)C)cc4)c(C(F)(F)F)oc23)C1 (centres undefined)	inactive
COc1ccc(CN2CCCC(CNC(=O)c3ccc(F)cc3)C2)cc1OC (centres undefined)	inactive
CCn1cc(C(=O)NCCc2ccccc2)c(=O)c2cc(S(=O)(=O)N3CCCCCC3)ccc21	inactive
CN(C)c1cccc2ccccc12	inactive
OC(c1ccc(F)cc1)c1ncc(-c2cccc(C(F)(F)F)c2)[nH]1 (centres undefined)	inactive
OCCNc1ncnc2oc(-c3ccco3)c(-c3ccco3)c12	inactive
CCN(Cc1ccccc1)Cc1c(O)ccc2c(=O)c(-c3ccc(Cl)cc3Cl)coc12	inactive
COc1ccc(N(CC(=O)N/N=C/c2cccs2)S(=O)(=O)c2ccc(OC)c(OC)c2)cc1	inactive
CCN(CC)c1nc(C#N)nc(OC)n1	inactive
CN(Cc1ccccc1)c1ccc(/C=C/c2ccnc3ccccc23)cc1	inactive
CCCCCn1c(CCNC(=O)c2ccc(F)cc2)nc2ccccc21	inactive
CCn1c2ccccc2c2cc(NC(=O)COc3ccc(C)cc3C)ccc21	inactive
COc1ccccc1-c1noc(-c2ccc(NCc3ccccc3)c([N+](=O)[O-])c2)n1	inactive
CC(=O)c1c(C)n(S(=O)(=O)c2ccc(Cl)cc2)c2ccc(NS(=O)(=O)c3ccc(Cl)cc3)cc12	inactive
COc1ccc(-c2nnc(SC(=O)N3c4ccccc4Sc4ccccc43)o2)cc1	11.2 µM (active)

SMILES	Potency
CCOC(=O)C[C@H]1c2ccc(C(F)(F)F)cc2S(=O)(=O)N1c1ccccc1	inactive and 7.08 µM (active)
CCc1ccc(NC(=O)c2cc3c(=O)n(Cc4cccnc4)ccc3nc2C)cc1	inactive
S=c1[nH]c(=S)c2n[nH]nc2[nH]1	inactive
COCC(C)NC(=O)COc1nncc2ccccc12 (centres undefined)	inactive
O=C(Nc1ccc(-c2nc3cc(NC(=O)c4ccccc4Cl)ccc3o2)cc1)c1ccccc1Cl	inactive
Nc1ncnc2nnsc12	inactive
CCOc1ccccc1N(CC)C(=O)Nc1cn(C)c(=O)c2ccccc12	inactive
O=C1OC(C(=O)Nc2cccc(Br)c2)Cc2ccccc21 (centres undefined)	inactive
O=C(CSc1nnc(-c2ccncc2)n1-c1ccccc1)Nc1ccc(Cl)c(Cl)c1	inactive
COc1ccc(C(=O)NCC(c2ccco2)N2CCc3ccccc32)cc1OC (centres undefined)	inactive
CCOc1ccccc1NC(=O)CN1CCCN(Cc2cccc(Cl)c2)S1(=O)=O	inactive
N=c1n(Cc2ccc(Cl)cc2)c2ccccc2n1CC(O)c1ccco1 (centres undefined)	12.6 µM (active)
COc1ccc(CNC(=O)C2=Cc3cccc(OC)c3OC2)cc1OC	inactive
COC(=O)c1ccc(NC(=O)c2cc(S(=O)(=O)N3CCC(C)CC3)cn2C)cc1	inactive
O=C(O)c1ccc(Cn2c(SCc3ccc(F)cc3)nc3ccncc32)cc1	inactive
O=C(Nc1ccc(Br)cn1)c1ccc([N+](=O)[O-])o1	17.8 µM (active)
COc1ccc(CC(=O)NCc2nnc(SCC(=O)Nc3ncc(C)s3)n2C)cc1	inactive
CC(C)c1ccc(Cn2c(COc3ccccc3)nc3ccccc32)cc1	inactive
S=C(NCCCc1cnc[nH]1)NCCCN(Cc1ccc(Cl)c(Cl)c1)c1ccc(Br)cn1	10 µM (active)
CCOc1ccccc1NC(=O)CCn1cnnn1	inactive
O=C(NCCc1ccccc1)c1cnc2sc(N3CCCC3)nn2c1=O	inactive
CCc1ccc2oc(-c3ccc(NC(=O)c4cc5ccccc5o4)cc3)nc2c1	inactive
